From ChEMBL document CHEMBL3433997, “St. Jude Leishmania screening dataset” (2016)

Experiments:
Format in all cases: functional
[1] = target: Solute carrier family 2, facilitated glucose transporter member 1 (Homo sapiens) (UniProt P11166); test: ST_JUDE_LEISH: Cytotoxicity at 2uM final concentration against transgenic Leishmania Mexicana promastigotes LmGLUT1 that are glucose transport deficient and complemented with the human glucose transporter GLUT1. Activity is measured by DNA content using SYBR green in vitro
Chain of Solute carrier family 2, facilitated glucose transporter member 1 (Homo sapiens) (P11166 whole entry): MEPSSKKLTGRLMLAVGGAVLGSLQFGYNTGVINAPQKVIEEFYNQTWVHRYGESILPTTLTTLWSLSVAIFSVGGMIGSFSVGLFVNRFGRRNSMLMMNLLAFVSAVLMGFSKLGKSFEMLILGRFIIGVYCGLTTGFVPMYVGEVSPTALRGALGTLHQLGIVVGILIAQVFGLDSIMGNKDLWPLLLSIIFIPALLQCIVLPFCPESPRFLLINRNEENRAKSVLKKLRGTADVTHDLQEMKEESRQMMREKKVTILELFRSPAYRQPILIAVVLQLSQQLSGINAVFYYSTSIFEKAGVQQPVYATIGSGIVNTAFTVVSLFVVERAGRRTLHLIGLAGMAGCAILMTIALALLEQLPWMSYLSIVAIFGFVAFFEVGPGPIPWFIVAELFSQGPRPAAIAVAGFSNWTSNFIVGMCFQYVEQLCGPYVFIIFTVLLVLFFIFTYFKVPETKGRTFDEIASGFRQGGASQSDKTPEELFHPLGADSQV

[2] = target: Hexose transporter 1 (Plasmodium falciparum) (UniProt O97467); test: ST_JUDE_LEISH: Cytotoxicity at 2uM final concentration against transgenic Leishmania Mexicana promastigotes LmPfHT that are glucose transport deficient and complemented with the Plasmodium falciparum hexose transporter. Activity is measured by DNA content using SYBR green in vitro
[3] = target: Glucose transporter (Leishmania mexicana) (UniProt O61059); test: ST_JUDE_LEISH: Cytotoxicity at 2uM final concentration against transgenic Leishmania Mexicana promastigotes LmGT2 that are glucose transport deficient and complemented with the L. Mexicana glucose transporter 2. Activity is measured by DNA content using SYBR green in vitro

Work on `CCCN(CCC)C(=S)N/N=C1/C(=O)Nc2ccccc21` yielded an inhibition [1] of 0.67%, an inhibition [2] of -0.6% and an inhibition [3] of -4.34%.

`Cc1ccccc1C1CCN(C2CCC(NC(=O)/C=C/c3ccc(F)c(F)c3)CC2)CC1` (stereo unspecified) was tested, and the inhibition [1] was -1.77%, the inhibition [2] was -1.74% and the inhibition [3] was -1.27%.

With `Cc1cccc2nc(-c3ccc(-c4ccc(CN5CCCCC5CO)cc4)cc3)[nH]c12` (stereo unspecified) the inhibition [1] was 27.8%, the inhibition [2] was 31.6% and the inhibition [3] was 19.5%.

`CC(=O)N1N=C(c2ccc(F)cc2)Sc2c1nc(-c1ccccc1)n2C(C)=O` was tested, and the inhibition [1] was 8.6%, the inhibition [2] was 7.94% and the inhibition [3] was 8.7%.

`Cc1ccccc1OCCCc1c(C)nc(N)nc1N` was tested, and the inhibition [1] was 3.68%, the inhibition [2] was 9.06% and the inhibition [3] was 0.82%.

Work on `C[C@H](Cc1ccc(OCCCCCCOc2ccc(C[C@@H](C)NC(=O)[C@H](O)c3cccc(Cl)c3)cc2)cc1)NC[C@H](O)c1cccc(Cl)c1` yielded an inhibition [1] of 7.21%, an inhibition [2] of 5.41% and an inhibition [3] of 4.7%.

`c1ccc(Oc2ccc(Nc3ccnc(Nc4ccc5cn[nH]c5c4)n3)cc2)cc1` showed an inhibition [1] of 3.91%, an inhibition [2] of 3.81% and an inhibition [3] of 1.54%.

`O=C(/C=C/c1ccc(Cl)c(Cl)c1)NCCCCCN1CCC(n2c(=O)[nH]c3ccccc32)CC1` showed an inhibition [1] of 8.14%, an inhibition [2] of 7.32% and an inhibition [3] of 7.73%.

`O=C(Nc1cccc(-c2cccc(-c3nc4cc(F)ccc4[nH]3)c2)c1)c1csnn1` was tested, and the inhibition [1] was 6.12%, the inhibition [2] was 4.57% and the inhibition [3] was 1.83%.

`NC(=O)c1ccccc1OCC(=O)Nc1ccc(-c2cccc(-c3nc4cc(C(F)(F)F)ccc4[nH]3)c2)cc1` was tested, and the inhibition [1] was 2.52%, the inhibition [2] was -0.46% and the inhibition [3] was 3.74%.

Work on `Cc1ccc2[nH]c(-c3ccc(C=CC(=O)NC4CCN(Cc5ccccc5)CC4)cc3)nc2c1` yielded an inhibition [1] of 2.64%, an inhibition [2] of 3.29% and an inhibition [3] of 5.84%.

In the case of `O=C(NC1CCN(c2ccnc(Nc3ccc(F)cc3)n2)C1)c1cc2ccccc2s1` (stereo unspecified), the inhibition [1] is reported as 0.69%, the inhibition [2] is reported as 1.57% and the inhibition [3] is reported as 1.27%.
